Sampled rows, rich in hits. Any-hit rate of the full collection: about 3.9%.
Anthrax LF inh2: anthrax lethal factor protease inhibition; P15917; multiplex microsphere protease cleavage assay, LF; inhibition, % at 10 µM; 360,000 tested, 0.12% active; AID 588501; further: plate controls were buffer without enzyme for full effect and enzyme alone for no effect
Target sequence (P15917 whole entry, looked up): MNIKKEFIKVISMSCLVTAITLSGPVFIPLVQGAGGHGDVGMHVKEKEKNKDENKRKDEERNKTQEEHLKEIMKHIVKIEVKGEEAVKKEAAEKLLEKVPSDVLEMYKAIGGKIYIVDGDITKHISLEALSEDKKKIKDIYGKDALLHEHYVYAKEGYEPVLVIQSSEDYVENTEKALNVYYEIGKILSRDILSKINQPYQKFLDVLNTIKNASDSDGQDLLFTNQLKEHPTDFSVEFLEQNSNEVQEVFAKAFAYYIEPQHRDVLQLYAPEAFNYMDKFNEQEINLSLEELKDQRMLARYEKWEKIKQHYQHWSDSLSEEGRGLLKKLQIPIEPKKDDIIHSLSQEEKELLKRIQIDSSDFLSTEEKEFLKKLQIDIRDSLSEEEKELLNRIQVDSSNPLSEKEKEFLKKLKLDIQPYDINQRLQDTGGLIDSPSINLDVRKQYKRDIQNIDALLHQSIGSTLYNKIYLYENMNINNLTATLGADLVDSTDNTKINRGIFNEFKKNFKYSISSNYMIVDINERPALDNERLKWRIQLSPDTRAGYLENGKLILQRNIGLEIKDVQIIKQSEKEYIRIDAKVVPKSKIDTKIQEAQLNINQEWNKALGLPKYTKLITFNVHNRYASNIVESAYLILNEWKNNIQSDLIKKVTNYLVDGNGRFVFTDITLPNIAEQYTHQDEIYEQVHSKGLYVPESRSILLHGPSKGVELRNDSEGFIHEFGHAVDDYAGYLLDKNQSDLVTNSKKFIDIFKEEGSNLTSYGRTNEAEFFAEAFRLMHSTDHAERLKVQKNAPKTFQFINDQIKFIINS
Vc quorum ag: induces V. cholerae light production without autoinducers; activation, % at 18.7 µM; V. cholerae BH1578 lux reporter, luminescence, 6 h; AID 588436; 350,000 tested, 0.16% active; in the data active means activation mostly above about 9.7%, no sharp cut-off; inconclusive means no clear call, values can overlap the other calls; inactive means mostly below about 3.7%
BoNT-F LC inh: inhibitors of Botulinum neurotoxin F light chain protease | Multiplex microsphere protease cleavage assay, flow cytometry | inhibition, % at 10 µM | 360,000 tested, 0.22% active | AID 588497; in the data active means inhibition above about 35%, passing the limit was not always enough; inconclusive means no clear call, values can overlap the other calls; further: plate controls were buffer without enzyme for full effect and enzyme alone for no effect
Autofluor counter: counter-screen for toxin protease inhibitors: compound fluorescence | compound autofluorescence counterscreen, microsphere flow cytometry; active compounds read high | fluorescence intensity (concentration not given with the values) | 360,000 tested, 3.1% active | AID 624483; in the data active means fluorescence intensity above about 16000; inconclusive means no clear call, values can overlap the other calls
BoNT-A LC inh2: blocks Botulinum neurotoxin A light chain protease | AID 588499 | multiplex microsphere protease substrate cleavage, flow cytometry | 360,000 tested, 0.17% active | inhibition, % at 10 µM; further: plate controls were buffer without enzyme for full effect and enzyme alone for no effect
MazF activator: activators of E. coli MazEF toxin-antitoxin RNase; 350,000 tested, 0.32% active; FAM/BHQ RNA-DNA oligo cleavage fluorescence, 5 h; activation, % at 20 µM; AID 504720; in the data active means activation above about 50%
Starred values were filed as active, the others as inactive; i = inactive; ? = inconclusive; . = no result shown. Unless noted, no stated cut-off is given here; in the data, active means inhibition above about 30%; inconclusive means no clear call, values can overlap the other calls; inactive means below that.

SMILES | Anthrax LF inh2 | Vc quorum ag | BoNT-F LC inh | Autofluor counter | BoNT-A LC inh2 | MazF activator
Cc1ccc(C(=O)CCC(=O)CCC(=O)O)cc1 | -3 | i | -8 | 11167 | 0 | 2
Oc1c(C=C2N=c3ccccc3=N2)sc(=S)n1-c1ccc2ccccc2c1 | 21 | 0 | 8 | 3905 | 14 | -3
CC(=O)N(Cc1cc(=O)[nH]c2ccccc12)c1ccc(C)cc1 | 2 | . | 3 | 2709 | 0 | 0
C=CCNC(=S)Nc1ccccc1-c1nnc2n1CCCCC2 | -1 | 0 | -2 | 5574 | 0 | -4
Nc1ccc2c(c1)[nH]c(=O)c1cc(N)ccc12 | -16 | i | -23 | 3527 | 0 | 7
CCN(CC)S(=O)(=O)c1cc(C(=O)Nc2cccnc2)ccc1Cl | -2 | 0 | -1 | 11204 | 0 | 4
CC(=O)NCCCc1nc2ccccc2n1Cc1ccccc1C | 0 | i | -2 | 24006* | ? | 8
Cc1cc(-n2nnc3ccccc32)nc2ccccc12 | 0 | i | -6 | 17243* | -3 | 4
CC1=C(C(=O)N2CCC3(CC2)OCCO3)C2(CCC(C)CC2)OC1=O (centres undefined) | -1 | i | 1 | 21647* | ? | -7
O=C(CSCc1cnn(-c2ccccc2)c1-n1cccc1)NCc1ccccn1 | -3 | 0 | -4 | 3261 | -1 | -15
Cn1c(SCc2nc(-c3ccccc3)no2)nnc1-c1cccs1 | -7 | 1 | 5 | 20460* | ? | -2
COc1ccc(Cl)c(-c2cc(C(=O)Nc3ccc(F)cc3)[nH]n2)c1 | 0 | 0 | 6 | 2884 | 1 | .
Cc1ccc(NCCC(=O)c2ccc(Cl)c(Cl)c2)cc1 | 0 | i | -3 | 23171* | ? | -5
O=[N+]([O-])c1cccc(-c2nnc(-c3ccccc3F)o2)c1 | 2 | 1 | 2 | 3566 | 0 | 0
CCCCC(CCC(=O)Nc1nccs1)C(=O)O (centres undefined) | -2 | 1 | 0 | 20150* | ? | 0
CC(C)=CC(=O)Nc1ccccc1C(N)=O | -2 | 0 | -16 | 9235 | -2 | -7
COc1ccc(-c2noc(C3CCCN(S(=O)(=O)c4cccc(Cl)c4C)C3)n2)cc1OC (centres undefined) | 0 | 0 | -4 | 17219* | -2 | -4
C=CCSc1cc(C)nc2c(-c3ccc(Cl)cc3)c(C)nn12 | -1 | 0 | -1 | 20069* | 0 | 11
Cc1ccc(SC(C)C(=O)Nc2ccncc2)cc1 (centres undefined) | 1 | 0 | 2 | 22693* | 2 | 4
CC(C)OC(=O)C(C#N)c1nc2ccccc2nc1N1CCCC1 (centres undefined) | -2 | -1 | -1 | 3598 | 6 | 1
CCOC(=O)C1C(=O)NC(c2ccccc2)=NC1c1ccc(Cl)cc1 (centres undefined) | -2 | i | 1 | 22764* | 2 | 9
COc1ccc2c(c1)Cc1sc(NC(=O)c3cccs3)nc1-2 | -4 | i | 3 | 18806* | 3 | 3
CCOC(=O)N1CCN(C(=O)C2CC(c3cc(OC)ccc3OC)=NO2)CC1 (centres undefined) | 1 | -1 | -1 | 23965* | ? | -5
COc1ccccc1CNC(=O)[C@H](C)NC(=O)C1CCN(C(=O)[C@@H]2CCCN2C(=O)OC(C)(C)C)CC1 | 5 | 0 | -5 | 6068 | 0 | -17
CSc1ccccc1C(=O)Nc1cccc([N+](=O)[O-])c1 | -2 | -2 | 2 | 4563 | 0 | 13
SMILES | Anthrax LF inh2 | Vc quorum ag | BoNT-F LC inh | Autofluor counter | BoNT-A LC inh2 | MazF activator
N=c1n(CCN2CCOCC2)c2ccccc2n1Cc1ccccc1Br | -1 | i | -1 | 19620* | 0 | 6
COc1ccc(NC(=O)CSc2nc3ccccc3c(=O)n2CCC(=O)N2CCCCC2)cc1 | 1 | -3 | -1 | 21679* | 0 | 2
CCOc1ccc(-c2nnc3n2N=C(c2ccc(OC)cc2)CS3)cc1 | 4 | -16 | 10 | 19797* | 6 | 10
COCC(=O)NC1CCN(S(=O)(=O)c2ccc(C(=O)O)cc2)CC1 | -1 | 4 | 1 | 20353* | -2 | 3
Cc1ccc(NC(=S)NCc2ccc(Cl)cc2)c(OC(F)F)c1 | 6 | -1 | -5 | 5946 | 1 | 4
COc1ccccc1C(=O)Nc1ccc2c(c1)nc(CCNC(C)=O)n2C | -1 | -1 | -1 | 21508* | -3 | -1
Cc1oc(-c2ccccc2Cl)nc1CSCC(=O)NC1CCCC1 | -3 | 0 | -2 | 3784 | 0 | 2
N#Cc1cc(-c2ccccc2)cn(Cc2c(Cl)cccc2Cl)c1=O | -6 | 0 | -9 | 9974 | -1 | 43

Compound activity (PubChem)
